The values below come from the supplement of paper PMC11417369.

Over roughly 25,000 sequences, “ln(normalized median fluorescence intensity)” has its median near 9.3; the highest 2% begin near 10. For the sample, the highest values were picked, then their nearest neighbours and some sequences at random.

The subject of the assay is PF3D7_0420300 AP2 domain 1 (GST-tagged). The experiment in a line: gcPBM binding intensity (ln(normalized median fluorescence intensity)); higher = stronger DNA binding. The method, boiled down: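 Using an Agilent 4 × 180k array, primer-extended double-stranded 36-bp intergenic genomic probes and negative controls were exposed for 1 h to GST-fused P. falciparum DNA-binding domains expressed in E. coli. Binding was carried out in 1× PBS with 1% milk, 0.2 mg/ml BSA, 0.5% salmon testes DNA and 0.03% Triton X-100, and protein was detected with Alexa488 anti-GST antibody and a 488 nm scan. Binding intensity is the highest Masliner-normalised natural-log median intensity across replicate spots of either probe orientation.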
TATATATATATTGAAGTGCAAAATACTGTACGTAAT: the “gcPBM binding intensity (ln)” value came to 9.4. In the case of “GAGTAAAAATTAAAATGTACATATTATATATATTTA [XGTACX_site1319]” it was 9.09; in that of “ATATATATGAAACACACACACAAAAAAAAAAAAAAA [CACACA_site3647]”, 9.69; in that of “ATAATTATATTTTATTCACACATCGTTATATAGTAA [CACACA_site4743]”, 9.31.

For the sequence “AAAAAAAAAAAAAACACACACACACCCATAAATATA [CACACA_site151]”, the “gcPBM binding intensity (ln)” value came out at 9.88. With “AGGAATATCGAAAACTGTACTTGTATGTTTCATAAA [XGTACX_site6143]” the figure was 9.02; with “TTAAACCGTGGGAGCACACACACACCCCCACCCATA [CACACA_site331]”, 10.2. With “TAAAAAAGAACAGAAACACACAAATAAAATAAAATT [CACACA_site1758]” the figure was 10; with “CCCACAGACGGACACACACACACACCGACACATATA [CACACA_site4356]”, 10.2. With “AAAAAAAACGGACACACACACATAAATATATATAAA [CACACA_site4260]” the figure was 10.3. For “TACACGCATGGACACACACACACACCCATATATATA [CACACA_site4522]”, the “gcPBM binding intensity (ln)” value was 10.2.

With “ATGTTGTACAAACACACACACAAAAAAAAAATAAAA [CACACA_site2406]”, the “gcPBM binding intensity (ln)” value was determined as 9.89.

On to “TTGGCATACAGACACACACACACACGCCCACATATA [CACACA_site6425]”, for which the “gcPBM binding intensity (ln)” value was found to be 10.2. In the case of “AAAAAACAGACATACACACACACACGGATATTTATA [CACACA_site7570]” it was 10.3.

Take “AAAAAAAAAAAACACACACACACACCGACACATACA [CACACA_site5576]”: the “gcPBM binding intensity (ln)” value was found to be 10.2. Regarding “TAAAGGCAAACAAACACACACACATATATACATATA [CACACA_site2123]”, the “gcPBM binding intensity (ln)” value was 10.2. In the case of “TACACCCATAGACACACACACACGCATAAAAAAAAA [CACACA_site8428]” it was 9.93; in that of “TATAATCATATTAAGGGTACATATGTGTAAATATTT [XGTACX_site6018]”, 9.23; in that of “AAAAAGGGTATTATTACACACACGTAAATATTAATA [CACACA_site101]”, 9.61. With “TAATTTTCTTTTTATCGTTTTTTTTTTTTTTTTTTT [XGTACX_negctrl_site432]” the figure was 9.02; with “TATATTGAAAATAAAACATGCAATCACTCATACATA [TGCATGCA_site248]”, 9.36; with “AAAAGTTTTATTTAAATGAATTAATCTTTACTATAT [CACACA_negctrl_site282]”, 9.07.

In the case of AAAAAAAAAAAAAAGGTGCAAATAAATTAACCTTAT, the “gcPBM binding intensity (ln)” value stood at 9.16. Take “GGCATGACTATCTGCACACATAAAAATAAGAAATAC [CACACA_site841]”: the “gcPBM binding intensity (ln)” value is 9.56.

For “AATAAAGCAATAAATACACACATATATATATATATA [CACACA_site2934]”, the “gcPBM binding intensity (ln)” value stood at 9.31.

As to “ATTATATTAATTTATAGTACAATATTTATATATATG [XGTACX_site4668]”, the “gcPBM binding intensity (ln)” value was 9.2. In the case of “AACATATATATATATACATGCATATGAACAACGAAT [TGCATGCA_site93]” it was 9.62; in that of “TTGTTAATAAAAATATTGGAAAGTTTATAAAATTTT [CACACA_negctrl_site1487]”, 8.9. With “AAAAAAAAAAAACACACACACACACTAATATATAAA [CACACA_site8302]” the figure was 10.2; with “TATAAATAGAGACACACACACATATAAATAAATATT [CACACA_site7854]”, 10.1. With “TAAATAAAAAGACACACACACATATTTATATTTATA [CACACA_site7135]” the figure was 10; with “AAATAGATAAACTAAACACACAAAAAAAAAAAAAAT [CACACA_site1179]”, 9.84. With “AAAAAAAAAAAAAACACACATACATACATACATATA [CACACA_site4121]”, the “gcPBM binding intensity (ln)” value came to 9.74. With “AATCTAATATAATGCACACATAAAAAAAAATCAAAC [CACACA_site3633]” the figure was 9.8. In the case of “ATAAAATGAACAAACACACACACATATATTTATATA [CACACA_site7181]” it was 10.1; in that of “AAATGTACAGGACGCACACACATATTTATATTTATA [CACACA_site7689]”, 9.67; in that of “GATATGAATATAGGTTGTACTATATATAAAGTATGT [XGTACX_site1877]”, 9.35.

“ATAAAGAAAATATGGAGTACATTTATATCCAATATA [XGTACX_site3085]”: the “gcPBM binding intensity (ln)” value came out at 9.17. Regarding “GTTCATAAATTAAACACACACACACCCCTGGATACC [CACACA_site3331]”, the “gcPBM binding intensity (ln)” value is 10.2. With “ATGGGTATATTTCCACGTACAAAAAATCCGAATTGC [XGTACX_site1490]” the figure was 9.23.

In the case of “ATATTAAAAATATATACACACATATATATAAATATA [CACACA_site2257]”, the “gcPBM binding intensity (ln)” value was found to be 9.37. Regarding “AAGGGAAAATAATAAAAGAAAAAGAAAAAAAAAAAA [CACACA_negctrl_site1518]”, the “gcPBM binding intensity (ln)” value worked out at 9.21. With “ATTCATCTATTTTGTAGTACTAAATATATATCTACT [XGTACX_site8790]” the figure was 9.46; with “TACAAAAATATATAAACACACAAATATAATATATAT [CACACA_site2942]”, 9.74. In the case of “TAAAACAATACTTTGTGCTTCTCTGGTTTTTTTTTT [GTGCAC_negctrl_site284]” it was 9.26. With “CACATACAGATATATACACACAAATATATATACTCA [CACACA_site4591]” the figure was 9.76; with “TAATTTCTTATGTATTGTACAAATAATGTATGATAT [XGTACX_site270]”, 9.2; with “TGTAAGAAATTGAGCGCACACATACATCTGTGGGAT [CACACA_site4945]”, 9.55. For “AGCTATTAATTTATTACATGCAAGATTAAAAGACTA [TGCATGCA_site281]”, the “gcPBM binding intensity (ln)” value was found to be 8.99. With “TCCTTTTCATCTTGTAGTACGGAAATGTAGCTCCAA [XGTACX_site8563]” the figure was 9.09. With “TTTTTCTGTTCTTTTTGTACTTAAATATATTTATTT [XGTACX_site5658]” the figure was 9.57.

“AAAAATAGACAAAAGAGTACAAGAAAAAAAGGGTTC [XGTACX_site7843]”: the “gcPBM binding intensity (ln)” value amounted to 9.86. In the case of “CACATATAAATATTAACACACATAATGAGTTATATA [CACACA_site7316]” it was 9.33; in that of “ACAAAATAAAGACACACACACAAACACAAAAAAATA [CACACA_site7568]”, 10.2.

As for “CTTGTATATAAACACACACACACTTTCTTTTTTTAA [CACACA_site8602]”, the “gcPBM binding intensity (ln)” value was 9.91. With “AAATAATATAAATACACACACACATATATAAATACA [CACACA_site4465]” the figure was 10.2; with “GGGGGGAGGGTGAATACACACGTAATAATCATAAAC [CACACA_site8502]”, 10.3. Regarding “CATTATGATTAAATATGTACATATTATTATATAAAT [XGTACX_site2477]”, the “gcPBM binding intensity (ln)” value came out at 9.08. In the case of “AAAGAAGGGGGGGGAAAAAAAAATAAAAGAGGAAAA [XGTACX_negctrl_site92]” it was 9.59. As for “TACACTTTTTTTTGTACACACTAAAAAGATTAACAA [CACACA_site6037]”, the “gcPBM binding intensity (ln)” value came out at 9.07. For “ATTTATAAAACAGGCACACATATAATAAATTTTATA [CACACA_site2600]”, the “gcPBM binding intensity (ln)” value is 9.54. With “TAAAAAAAAATATATAAACACACATATTTATATACA [CACACA_site8469]” the figure was 9.36; with “CAAGCACAGAAACACACACACACACCGACACAGACA [CACACA_site4359]”, 10.2; with “ACATATTCATATGGAAGTACGATAATGTAGTCATAT [XGTACX_site7080]”, 9.37. “GCAAATCTTATATGAAGTACATATCTTATAAATAAA [XGTACX_site6903]”: the “gcPBM binding intensity (ln)” value was found to be 8.96. As to “AAAAAAATAATCATCACACACGGAGAATGTCCAATA [CACACA_site5305]”, the “gcPBM binding intensity (ln)” value was 9.6. In the case of “AAAAAAATAAAGGATATACACACTAATTATATATAT [CACACA_site2812]” it was 9.64; in that of “ATATAACTCAAGGGCACACATATACCTTTCCTTTTT [CACACA_site4390]”, 9.5.

Regarding “TACACAGACGGACACACACACACACTAGAAAAAAAA [CACACA_site4435]”, the “gcPBM binding intensity (ln)” value came out at 10.

For “TATACACCCAGACACACACACACACCCAAAAAAAAA [CACACA_site497]”, the “gcPBM binding intensity (ln)” value stood at 10.

With “TATACGCATATATACACACACATATATATATATATA [CACACA_site3416]”, the “gcPBM binding intensity (ln)” value came out at 9.66. In the case of “AATATAAACAAACACACACACATATATATATATATT [CACACA_site5592]” it was 10.1; in that of “AACAAATACGGACACACACACACACTAGAAAAAAAA [CACACA_site4442]”, 10.2. With “AAAAAAAAAAAGTACACACATACATATAAATATATA [CACACA_site1809]” the figure was 9.46. In the case of “TTTGTTATGGTTTTCTCACACATATATATATATATA [CACACA_site4617]” it was 9.5. “CCTTTATAATTGGAAACACACATATAAAGTATATAT [CACACA_site3900]”: the “gcPBM binding intensity (ln)” value is 9.2. With “CACCCATAAATATACACACGCACAACACAAAATAAA [CACACA_site2903]” the figure was 9.73; with “AGAAAGGATATTATATGTACATATCTTTGTATTTTT [XGTACX_site5040]”, 9.36; with “TTCTTCAAGGAAAACACATGCGCATTTTCACCAATT [TGCATGCA_site11]”, 9.15. “TCTCATAGGAAACACACACACACACCCACATATATA [CACACA_site1738]”: the “gcPBM binding intensity (ln)” value was found to be 10.2. Take “ATAAAAAAAAGAAAAACACACACATATATATATATA [CACACA_site8243]”: the “gcPBM binding intensity (ln)” value amounted to 9.61. With “GTTTATATATTATAAAGTACATATGAATTTAATAAT [XGTACX_site3601]” the figure was 9.01; with “TATATATATATAAACGCATGTAATTTATACACACAT [TGCATGCA_site946]”, 9.41; with “TAATAATCCACAAGCACACACACACCCATATATATA [CACACA_site1267]”, 10.

With “TATAAGAGAATATATACACACAAAAATAAATACAGT [CACACA_site5000]”, the “gcPBM binding intensity (ln)” value was 10.3. In the case of “AAAAAACATACATACACACACATAAATATATATATT [CACACA_site2699]” it was 10.1. With “TATATATATATATGTACACACACACCGATAAATAAA [CACACA_site8041]” the figure was 9.99; with “AACACCCAAAAACACACACACATACATACATACATA [CACACA_site4411]”, 9.98. With “CAATCAAATAGACACACACACACCTAAACATAAAAG [CACACA_site7322]” the figure was 10.1. Regarding “TTTATTAATAGACACACACACACACGCAAAATAAAA [CACACA_site6255]”, the “gcPBM binding intensity (ln)” value is 10.2. With “AACAAACACGGACACACACACACACTAGAATGATTA [CACACA_site5364]” the figure was 10.2; with “ATTATATATATTTATGCACACAAAATATATTATATA [CACACA_site9244]”, 9.29.
